# From PubChem BioAssay (NCATS)
# Where “and” joins values, the source holds several entries; their conditions need not be identical. Equal entries are not always repeated. Inconclusive results are not listed. Values without a mark were called inactive. Calls of active or inactive are those of the source. Calls come from the whole dose curve; as a rule, active = well fitted curve in the direction sought with a large enough effect; inconclusive = small, poorly fitted or top-dose-only effect, or another doubt; inactive = no such curve, though single readings can be large; an effect the other way counts as inactive or inconclusive.
# Columns and labels:
# [1] = Viability qHTS for spleen associated tyrosine kinase inhibitor (SYKi) naive MV4-11 cells (AID 1963823); note: nearly all actives have a fitted effect of over 40% in size; note: potency is the fitted concentration of half-maximal effect
# Summary of the method: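 CellTiter-Glo luminescence, 10 min room-temperature incubation, gave viability. Cells: naive MV4-11 (500/well), treated 72 hr at 37 C, 5% CO2.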
# [2] = Viability qHTS for spleen associated tyrosine kinase inhibitor (SYKi) drug resistant MV4-11 cells (AID 1963824); note: nearly all actives have a fitted effect of over 35% in size; note: potency is the fitted concentration of half-maximal effect
# Summary of the method: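 SYK inhibitor-resistant MV4-11 AML cells, 500 per well, added to predispensed compounds and incubated 72 hr at 37 C, 5% CO2. Viability measured by CellTiter-Glo luminescence after 10 min at room temperature.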
# [3] = Quantitative highthroughput screen to assess conditional lethalithy of NOMO1 cells grown in RPMI1640 with dialyzed fetal bovine serum (RPMI+ds) (AID 1963877); note: nearly all actives have a fitted effect of over 30% in size; note: potency is the fitted concentration of half-maximal effect;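 for Viability: series mostly up to about 46 µM; 100% = DMSO control wells and 0% = empty wells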
# Summary of the method: (§1)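 Each medium arm—HPLM with 10% dialyzed FBS, or RPMI1640 with 5 mM glucose and 10% untreated or dialyzed FBS—was screened against an 11-point, 3-fold compound titration for 48 h at 37 °C, with CellTiter-Glo luminescence as endpoint.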
# [4] = Quantitative highthroughput screen to assess conditional lethalithy of NOMO1 cells grown in Human Plasma-Like Medium with dialyzed fetal bovine serum (HPLM+ds) (AID 1963878); note: nearly all actives have a fitted effect of over 35% in size; note: potency is the fitted concentration of half-maximal effect;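 for Viability: 100% = DMSO wells and 0% = empty wells on each plate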
# Summary of the method: as §1
# [5] = Quantitative highthroughput screen to assess conditional lethalithy of P12 Ichikawa cells grown in Human Plasma-Like Medium with dialyzed fetal bovine serum (HPLM+ds) (AID 1963879); conditions: Potency: viability; note: nearly all actives have a fitted effect of over 35% in size; note: potency is the fitted concentration of half-maximal effect; for Viability: series mostly up to about 46 µM
# Summary of the method: as §1
# [6] = Quantitative highthroughput screen to assess conditional lethalithy of P12 Ichikawa cells grown in RPMI1640 with dialyzed fetal bovine serum (RPMI+ds) (AID 1963880); conditions: Potency: P12-Ichikawa viability; note: nearly all actives have a fitted effect of over 35% in size; note: potency is the fitted concentration of half-maximal effect;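 for Viability: 100% = DMSO wells and 0% = empty wells on each plate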
# Summary of the method: as §1
# [7] = Quantitative highthroughput screen to assess conditional lethalithy of P12 Ichikawa cells grown in RPMI1640 with untreated serum (RPMI+s) (AID 1963881); conditions: Potency: viability; note: nearly all actives have a fitted effect of over 35% in size; note: potency is the fitted concentration of half-maximal effect;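 for Viability: series mostly up to about 46 µM; 100% = DMSO wells and 0% = empty wells without cells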
# Summary of the method: as §1
# [8] = Quantitative highthroughput screen to assess conditional lethalithy of SEM cells grown in Human Plasma-Like Medium with dialyzed fetal bovine serum (HPLM+ds) (AID 1963882); note: nearly all actives have a fitted effect of over 35% in size; note: potency is the fitted concentration of half-maximal effect; for Viability: series mostly up to about 46 µM
# Summary of the method: as §1
# [9] = Quantitative highthroughput screen to assess conditional lethalithy of SEM cells grown in RPMI1640 with unreated serum (RPMI+s) (AID 1963883); note: nearly all actives have a fitted effect of over 35% in size; note: potency is the fitted concentration of half-maximal effect;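 for Viability: 100% = DMSO wells and 0% = empty wells without cells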
# Summary of the method: as §1
# [10] = Quantitative highthroughput screen to assess conditional lethalithy of SEM cells grown in RPMI1640 with dialyzed fetal bovine serum (RPMI+ds) (AID 1963884); note: nearly all actives have a fitted effect of over 35% in size; note: potency is the fitted concentration of half-maximal effect;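 for Viability: series mostly up to about 46 µM; 100% = DMSO control wells and 0% = empty wells without cells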
# Summary of the method: as §1
# [11] = Cellular viability qHTS for adrenocortical cancer (ACC) cell line SW-13 (AID 1963989); conditions: SW-13 ACC cells viability, CellTiter-Glo, 48 h; activity (max response): hits give low values; note: nearly all actives have a fitted effect of over 65% in size; note: potency is the fitted concentration of half-maximal effect;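 for activity (max response): cells grown in serum-free medium with ITS supplement; % is set by controls: 0 for no effect and ±100 for the full control effect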
# Summary of the method: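 Compound titrations (up to 46 uM final, in DMSO) were applied to SW-13 cells for 48 h at 37C/5% CO2. Reading used CellTiter-Glo after 20 min at room temperature; fitted curves yielded IC50 and efficacy.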
# [12] = Cellular viability qHTS for adrenocortical cancer (ACC) cell line NCI-H295R (AID 1963990); note: nearly all actives have a fitted effect of over 60% in size; note: potency is the fitted concentration of half-maximal effect
# Summary of the method: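 Readout: CellTiter-Glo luminescence, 20 min RT. Exposure: 48 h, 37C/5% CO2. Cells: NCI-H295R, ITS-DMEM serum-free. Range: up to 46 uM. Analysis: 4PL fit, IC50 plus efficacy.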
# [13] = Quantitative highthroughput screen to assess conditional lethalithy of NOMO1 cells grown in RPMI1640 with untreated serum (RPMI+s) (AID 1963876)
# Summary of the method: as §1
SMILES,Potency [1],Potency [2],Potency [3],Potency [4],Potency [5],Potency [6],Potency [7],Potency [8],Potency [9],Potency [10],Potency [11],Potency [12],activity (max response) [11],Potency [13]
CN1CC[C@@H](c2c(O)cc(O)c3c(=O)cc(-c4ccccc4Cl)oc23)[C@@H](O)C1,0.525 µM (active),0.296 µM (active),0.418 µM (active),0.264 µM (active),0.743 µM (active),0.59 µM (active),0.662 µM (active),0.372 µM (active),0.418 µM (active),0.469 µM (active),2.24 µM (active),1.26 µM (active),–,–
Cc1cn(CCN2CCN(c3ccccc3-c3cc(C#N)cc(C(=O)NCCCN4CCCC4)c3)CC2)c2ccccc12,3.72 µM (active),3.66 µM (active) and 3.32 µM (active),10.5 µM (active),8.31 µM (active),8.31 µM (active),–,8.31 µM (active),6.6 µM (active),13.2 µM (active),–,22.4 µM (active),5.62 µM (active),–,–
CC1Cc2ccccc2N1NC(=O)c1ccc(Cl)c(S(N)(=O)=O)c1 (stereo not drawn),inactive,inactive,inactive,inactive,inactive,inactive,–,inactive,inactive,–,–,inactive,9.73% and 7.78%,–
Cn1cnc(=N)c2[nH]cnc21,inactive,inactive,6.62 µM (active),4.69 µM (active),7.43 µM (active),7.43 µM (active),7.43 µM (active),3.32 µM (active),2.35 µM (active),3.32 µM (active),–,inactive,5.87%,–
CN(C1CCc2c(c3ccccc3n2CC(=O)O)C1)S(=O)(=O)c1ccc(F)cc1 (stereo not drawn),inactive,inactive,7.43 µM (active),5.9 µM (active),–,14.8 µM (active),9.35 µM (active),inactive,–,–,–,–,–,–
COc1cc2ncnc(Nc3cccc(Br)c3)c2cc1OC,4.68 µM (active),6.51 µM (active) and 5.25 µM (active),inactive,inactive,–,inactive,inactive,inactive,inactive,–,–,inactive,–,–
COc1ccc(-c2nc3ccc(C4=NNC(=O)CC4C)cc3[nH]2)cc1 (stereo not drawn),18.6 µM (active),11.8 µM (active),inactive,inactive,inactive,inactive,inactive,–,inactive,inactive,18.4 µM (active) and 20 µM (active),6.51 µM (active) and 14.1 µM (active),–,–
CC1CCN(c2cc(N3CCN(C)CC3)ccc2NC(=O)c2cc(C#N)c[nH]2)CC1,5.25 µM (active),11.8 µM (active),inactive,inactive,inactive,inactive,inactive,inactive,inactive,inactive,–,inactive,-21.1%,–
COc1cc2ncnc(Nc3ccc(F)c(Cl)c3)c2cc1OCCCN1CCOCC1,4.22 µM (active),6.68 µM (active) and 3.66 µM (active),–,–,–,inactive,inactive,38.2 µM (active),42.9 µM (active),–,–,inactive,–,inactive
Cc1ccc(C(=O)N(CCCN)[C@@H](c2oc3cc(Cl)ccc3c(=O)c2Cc2ccccc2)C(C)C)cc1,0.0105 µM (active),0.0083 µM (active),–,–,–,–,inactive,inactive,inactive,inactive,0.0141 µM (active),0.316 µM (active),–,inactive
CC1(C)CC(=O)c2c(C(F)(F)F)nn(-c3ccc(C(N)=O)c(NC4CCC(O)CC4)c3)c2C1 (stereo not drawn),0.0209 µM (active),0.0332 µM (active),0.187 µM (active),0.235 µM (active),–,0.148 µM (active),0.148 µM (active),0.148 µM (active),0.148 µM (active),0.148 µM (active),0.224 µM (active),0.447 µM (active),–,–
O=C(N[C@@H](c1ccccc1)[C@@H]1CCCCN1)c1cccc(C(F)(F)F)c1Cl,16.6 µM (active),16.6 µM (active),inactive,inactive,inactive,–,–,–,–,–,28.2 µM (active),8.91 µM (active),–,–
CCCCN(CCCC)CCC(O)c1cc2c(Cl)cc(Cl)cc2c2cc(C(F)(F)F)ccc12 (stereo not drawn),10.6 µM (active),8.41 µM (active),inactive,inactive,inactive,inactive,13.2 µM (active),inactive,–,–,5.8 µM (active),5.8 µM (active),–,–
CC(C)C(=O)Nc1ncc(-c2cc(C(F)F)nn2-c2c(Cl)cccc2Cl)s1,18.6 µM (active),13 µM (active),–,–,–,–,–,–,–,–,–,22.4 µM (active),–,inactive
NS(=O)(=O)c1cccc2c1C(=O)c1cccc(O)c1C2=O,0.525 µM (active),0.468 µM (active),23.5 µM (active),20.9 µM (active),26.4 µM (active),26.4 µM (active),–,6.62 µM (active),1.48 µM (active),0.372 µM (active),1.26 µM (active),0.631 µM (active),–,–
